Most compounds without a hit are left out; they make up all but 2.3% or so of the library.
SENP7 block = SENP7 protease inhibitors, primary screen, biochemical, luminescence, uHTS | Sentrin-specific protease 7 (Homo sapiens), Q9BQF6 | recombinant SENP7, Z-RLRGG-aminoluciferin luminescence, 40 min | inhibition, % at 5 µM | actives 1.5% (n = 330,000) | AID 434973, 2010;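 active = inhibition above about 50% at the single test dose, limit read from the data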;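 also: plate controls were DMSO with enzyme for no effect and no enzyme buffer wells for full effect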
SENP8 block-1 = SENP8 protease inhibitors, primary screen, biochemical, luminescence | Sentrin-specific protease 8 (Homo sapiens), Q96LD8 | purified SENP8, Z-RLRGG-aminoluciferin cleavage | inhibition, % at 10 µM | actives 1.2% (n = 330,000); in the data active = inhibition above about 50%
SENP6 block = SENP6 protease inhibitors, primary screen, biochemical, luminescence, uHTS; Recombinant SENP6 catalytic domain, aminoluciferin luminescence; AID 2599, 2010; Sentrin-specific protease 6 (Homo sapiens), Q9GZR1; actives 1.8% (n = 330,000); inhibition, % at 10 µM;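 active = inhibition above about 50% at the single tested dose, limit read from the data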;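 also: plate controls were DMSO wells with enzyme for no effect and DMSO wells lacking enzyme for full effect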
Target sequence (Q9GZR1 628-1112 limits assumed): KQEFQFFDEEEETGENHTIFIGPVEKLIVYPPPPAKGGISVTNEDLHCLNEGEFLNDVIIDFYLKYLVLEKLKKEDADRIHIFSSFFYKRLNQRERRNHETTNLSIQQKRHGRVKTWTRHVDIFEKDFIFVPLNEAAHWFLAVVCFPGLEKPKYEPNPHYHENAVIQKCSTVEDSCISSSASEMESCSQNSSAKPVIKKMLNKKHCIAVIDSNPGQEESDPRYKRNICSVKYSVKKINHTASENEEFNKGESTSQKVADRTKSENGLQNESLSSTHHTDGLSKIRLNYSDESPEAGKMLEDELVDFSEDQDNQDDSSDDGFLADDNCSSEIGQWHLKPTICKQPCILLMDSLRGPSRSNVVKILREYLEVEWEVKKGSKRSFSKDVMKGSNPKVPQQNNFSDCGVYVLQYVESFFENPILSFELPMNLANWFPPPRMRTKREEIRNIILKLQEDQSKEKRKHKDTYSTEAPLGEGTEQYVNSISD
SENP8 block-2 = human SENP8 protease inhibitors, primary screen, biochemical, fluorescence, Nedd8 protein substrate, uHTS; Sentrin-specific protease 8 (Homo sapiens), Q96LD8; recombinant SENP8; inhibition, % at 20 µM; actives 0.64% (n = 360,000); in the data active = inhibition mostly above about 40%, no sharp cut-off; inactive = mostly below about 27%
LGR2 antag = inhibitors of bursicon-induced LGR2 CRE-luciferase signal, primary screen, cell-based, HEK293, CRE-luciferase reporter, bursicon stimulation. bursicon-stimulated, 4 h. inhibition, % at 9.99 µM. actives 0.35% (n = 380,000). AID 720647, 2013;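 active = drop in luminescence signal, shown as inhibition above about 50% in the replicate tests, limit read from the data, passing the limit was not always enough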;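 also: agonist challenge used bursicon conditioned medium at about half maximal strength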
HSP90 inh = HSP90 inhibitors, primary screen, cell lysate, luminescence; Heat shock protein HSP 90 (rabbit reticulocyte lysate; luciferase refolding); Rabbit reticulocyte lysate, luciferase refolding luminescence, 3 h; inhibition, % at 5.6 µM; actives 0.91% (n = 290,000); AID 1789, 2009;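 active = inhibition above the screen-wide mean plus 3 SD, computed separately per campaign, cut at about 16% in these data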;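 also: 0% = DMSO wells and 100% = 60 µM geldanamycin wells; inhibitors lower the luminescence because luciferase stays unfolded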
An asterisk follows results filed as active.

For COc1ccc(-n2nc(C#N)c(Cl)cc2=O)cc1 the results were SENP7 block 8, SENP8 block-1 2, SENP6 block 4, SENP8 block-2 -55, LGR2 antag 105* and HSP90 inh -2.
For COc1ccc2cc(C(=O)NCc3ccco3)c(=Nc3ccc(C(=O)O)cc3)oc2c1 the results were SENP7 block 2, SENP8 block-1 3, SENP6 block 10, SENP8 block-2 -299 and HSP90 inh 3.
`COC(=O)c1ccc(NC(=O)C(=O)N2CCCC2)cc1` gave SENP7 block -6, SENP8 block-1 -16, SENP6 block 4, SENP8 block-2 35 and HSP90 inh 16*.
Screening C/C=C/c1cnc2c(c1)C(=O)N([C@H](C)CO)C[C@@H](C)[C@H](CN(C)C(=O)CN1CCOCC1)O2 returned LGR2 antag 6.
For COc1cc(OC)c(C(=O)/C=C/c2ccccc2)c(O)c1O the results were SENP7 block 0, SENP8 block-1 -9, SENP6 block -9, SENP8 block-2 45* and LGR2 antag -4.
Screening O=C1OCCC1Sc1nnc(-c2ccccc2)o1 (stereo not drawn) returned SENP7 block -11, SENP8 block-1 -15, SENP6 block 2, SENP8 block-2 27 and HSP90 inh 1.
Screening Cc1noc(C)c1NC(=O)Nc1ccc2c(c1)C(=O)N([C@@H](C)CO)C[C@@H](C)[C@H](CN(C)C(=O)Nc1ccc(F)cc1)O2 returned LGR2 antag 2.
For NS(=O)(=O)c1ccc(N/N=C/c2ccc(O)cc2O)c([N+](=O)[O-])c1 the results were SENP7 block 3, SENP8 block-1 3, SENP6 block 3, SENP8 block-2 54*, LGR2 antag -5 and HSP90 inh -1.
`N#C/C(=N\Nc1ccc(S(=O)(=O)N2CCCCCC2)cc1)C(N)=S` gave SENP7 block -7, SENP8 block-1 15, SENP6 block -18, SENP8 block-2 31, LGR2 antag -20 and HSP90 inh 0.
NC1=C(Cl)C(=O)c2ccc(S(N)(=O)=O)cc2C1=O was read as SENP8 block-2 96* and LGR2 antag 105*.
Screening O=c1nccc(N/N=C/c2ccccc2O)[nH]1 returned SENP7 block -6, SENP8 block-1 4, SENP6 block -6, SENP8 block-2 -2, LGR2 antag -8 and HSP90 inh 16*.
Screening CO[C@H]1CN(C)C(=O)c2cc(NS(C)(=O)=O)ccc2OC[C@H](C)N(Cc2ccccc2)C[C@H]1C returned LGR2 antag -1.
For CC=Cc1ccc2n(c1=O)C[C@H]1[C@H](CO)[C@@H](C(=O)NCC3CC3)N(CCC)[C@@H]21 (mixture of isomers) the results were LGR2 antag -27.
Screening c1ccc2cc(N3CCCCC3)ccc2c1 returned SENP8 block-2 -483 and LGR2 antag -37.
Screening O=C(O)c1cccc(COc2ccccc2Cl)c1 returned SENP7 block 5, SENP8 block-1 98*, SENP6 block 99*, SENP8 block-2 5 and LGR2 antag 101*.
Screening O=C(O)C(S)C(S)C(=O)O (stereo not drawn) returned SENP8 block-2 49*.
For O=C(O)c1ccc(N=Nc2c(O)[nH]c3ccc(Br)cc23)cc1 the results were SENP7 block 62*, SENP8 block-1 69*, SENP6 block 57*, SENP8 block-2 38, LGR2 antag -70 and HSP90 inh 18*.
CC(=O)Nc1ccc(NC2=C(Cl)C(=O)c3ccccc3C2=O)cc1 was read as SENP7 block 10, SENP8 block-1 24, SENP6 block 12, LGR2 antag 56* and HSP90 inh -4.
O=C(Nc1ccc(F)cc1)c1ccccc1F was read as SENP7 block 2, SENP8 block-1 1, SENP6 block 20, SENP8 block-2 12, LGR2 antag -26 and HSP90 inh 4.
For CC(/C=C1\SC(=O)N(CCCC(=O)O)C1=O)=C\c1ccccc1 the results were SENP8 block-2 14, LGR2 antag 1 and HSP90 inh 37*.
CSc1ccccc1NC(=O)COc1ccc(Cl)cc1Cl was read as SENP7 block 8, SENP8 block-1 4, SENP6 block 25, SENP8 block-2 16, LGR2 antag -36 and HSP90 inh 2.
For NC1=C(Cl)C(=O)c2ccccc2C1=O the results were SENP8 block-2 83* and LGR2 antag -12.
NC(N)=N/N=C/c1ccc(Cl)c(Cl)c1 was read as SENP7 block -1, SENP8 block-1 1, SENP6 block -8, SENP8 block-2 26, LGR2 antag 64* and HSP90 inh -1.
Screening CNC[C@@H](Cc1ccccc1)NC[C@@H](CC1CCCCC1)NCCCc1ccccc1 returned SENP7 block -1, SENP8 block-1 -10, SENP6 block -11, SENP8 block-2 29, LGR2 antag 102* and HSP90 inh 1.
Screening COC(=O)C[C@H]1CC[C@H]2[C@@H](COc3ccc(NC(=O)Nc4cccc(C)c4)cc3C(=O)N2C)O1 returned LGR2 antag -8.
COc1ccc(Nc2nc(N3CCCCC3)c3ccccc3n2)cc1 was read as SENP7 block 7, SENP8 block-1 -3, SENP6 block -6, SENP8 block-2 -20 and HSP90 inh -1.
CN(C)C(=O)C[C@@H]1CC[C@H]2[C@@H](COc3ccc(NC(=O)C4CCC4)cc3C(=O)N2C)O1 was read as LGR2 antag -8.
Cc1ccc(C)c(N=Nc2ccc(O)c3ncccc23)c1 was read as SENP7 block -1, SENP8 block-1 0, SENP6 block 4, SENP8 block-2 34, LGR2 antag 52* and HSP90 inh 2.
Screening CC(=O)OCCNc1cc(N2CCN(C)CC2)c2noc3c2c1C(=O)c1ccccc1-3 returned SENP8 block-2 47*, LGR2 antag 11 and HSP90 inh 0.

Bioassay records from PubChem BioAssay.
